This is one part of a sample in which hits are shown more often than they occur.
Pf Dd2 growth: inhibitors of Plasmodium falciparum Dd2 growth. P. falciparum Dd2 growth, SYBR Green, 72 h. Potency, µM (series often up to 28.9 µM), for the others: at the highest dose activity, negative = inhibition, most hits filed as inhibitors. hit rate 4.3% among 120,000. AID 1347417; active means well fitted inhibition curve with a large enough effect;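 further: plate controls were DMSO vehicle for no effect and reference drug for full effect; nearly all actives have a fitted effect of over 65% in size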
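Infected erythrocytes (Dd2, 0.3% parasitemia, 2.5% hematocrit final) are added to compound in RPMI-1640/Albumax II medium, grown 72 h at 37C in low oxygen, then lysed with saponin/Triton-X containing SYBR Green and read by fluorescence.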
* marks the source's active call; other numbers are inactive results; i = inactive; ! = a repeat was not active; [ ] = remark or other dose. Potency means the concentration at half of the fitted maximal effect.

SMILES | Pf Dd2 growth
COc1cc(CNCCCO)ccc1OCC(O)CN1CCSCC1 (stereo not drawn) | -13%
CCC(=O)Nc1ccc(C2(C(=O)N3CCN(c4ccccc4F)CC3)CCC2)cc1 | -10%
CC1CCN(CC2CCCN(C(=O)c3cnccn3)CC2)CC1 (stereo not drawn) | 1%
CC1CCN(c2nc3c(S(=O)(=O)c4cccc(Cl)c4)nnn3c3ccsc23)CC1 | 13µM*
CCc1cccc(NC(=O)N2C[C@@H](F)C[C@H]2C(=O)N2CCc3ccccc3C2)c1 | i
Cc1ccccc1OC1(C(=O)O)CCN(c2ncccc2C(N)=O)CC1 | -3%
CCCn1ccc2oc(C)c(C(=O)NCc3ccc(CC)cc3)c2c1=O | -14%
COCCNc1nc2c(S(=O)(=O)c3ccc(C)c(C)c3)nnn2c2ccc(Cl)cc12 | 12%
COc1cccc(-c2ccc3c(n2)c(=O)ncn3CC2CC2)c1 | -22%[44.1 µM]
Cc1ccc(C(=O)N2CCC(Oc3ccc(C(N)=O)cn3)CC2)cc1C | i
Cc1ccc(-c2nc3ccc(Cl)cn3c2Nc2ccc3c(c2)OCCO3)s1 | 33%
COC(=O)c1ccccc1NC(=O)Cn1cccc1-c1nc(-c2ccc(OC)c(F)c2)no1 | 16%
COc1ccc2c(CNCCc3cccs3)c(C(=O)O)n(Cc3cccc(F)c3)c2c1 | i
CC(C)CN(CC(C)C)S(=O)(=O)c1ccc(C(=O)Nc2sc3c(c2C(N)=O)CCN(C(C)C)C3)cc1 | 58%
O=C(NCc1ccccc1)c1ccc(CSc2nc3cccnc3n2Cc2ccccc2)cc1 | -5%
COc1ccc(-c2[nH]nc3ncc(-c4ccccc4O)nc23)c(C)c1 | i
CCCCc1ncc[nH]1 | -12%[115 µM]
CC(=O)N1CCC(Oc2ccc(Cl)cc2C(=O)NCCOc2cccnc2)CC1 | -23%
OCC1(CN2CCCC2)CCN(Cc2ccc3ccccc3c2)CC1 | 6.3µM*
O=C(NCc1cc(F)ccc1F)C1CN(S(=O)(=O)c2cccnc2)CC12CCCCC2 (stereo not drawn) | 2.8µM*
O=C(NCc1ccccc1)N1CCC(Cc2nc(-c3ccccc3)n[nH]2)C1 (stereo not drawn) | -11%
Cc1ccc(CN(C(=O)c2ccco2)c2ccc(CC(=O)NCc3ccccc3)cc2)cc1 | i
COc1cccc(N2CCN(C(=O)CN3CCSc4ccc(S(=O)(=O)N(C)C)cc43)CC2)c1 | 11µM*
CCCc1nn(-c2ccccc2C)c(OC(C)=O)c1-c1ccc(NC(=O)CC)cc1 | i
CC1=C[C@@H](CNC(=O)CCC(=O)O)[C@H](C(C)C)C[C@H]1CC(=O)NCc1ccc(C#N)cc1 | 1%
SMILES | Pf Dd2 growth
O=C(CCc1ccccc1)N1CC2CC(C1)[C@H]1CCCC(=O)N1C2 (stereo partly drawn) | -1%
CCn1c2c(c(=O)n1Cc1ccccc1)CCN(Cc1cncc(OC)c1)C2 | 11%[44.1 µM]
C#CCNC(=O)[C@@H]1Cc2cn(Cc3ccncc3)c3cccc(c23)[C@H](CC(C)C)N1 | 10µM*
CC(C)(C)C(=O)N1CCCN(c2nc3ncccc3o2)CC1 | -1%[44.1 µM]
CCN(Cc1nccn1C)C(=O)c1ccc(NCc2cccc(C)c2)nc1 | -14%
COc1ccc(CN2CC3(C2)C(=O)N(Cc2ccc(C)o2)C(=O)[C@@H]2C[C@@H](O)CN23)c2ccccc12 | 10µM*
CC(C)CCN1CCC2(C1)C(=NC1CCCC1)NC(=O)N2c1cc(F)cc(F)c1 (stereo not drawn) | 8.9µM*
Cc1nnc([C@@H]2CC(F)(F)CN2C(=O)c2ccco2)o1 | 26%
Cc1cc(C)c(CNC(=O)c2nc(-c3ccc(CO)cc3)cc3c2ccn3C)c(=O)[nH]1 | -14%[44.1 µM]
Nc1nc(CCCNC(=O)c2cn(C3CCC(N)CC3)nn2)cs1 (stereo not drawn) | 6%
CC(C)CNC(=O)N1CC(Oc2ccc(-c3nc(-c4ccccc4)no3)cc2)C1 | 23%[5.79 µM]
COc1ccc2nc([C@H]3CCN(C4CCCCC4)C3)[nH]c2c1 | -6%[44.1 µM]
CC(C)N1C(=O)C2(CCCC2)C1C(=O)NCCCN1CCN(c2ccccc2)CC1 (stereo not drawn) | -12%
CCCOc1ccc(CNC(=O)C(C)C2CCOCC2)cc1 (stereo not drawn) | 13%
COc1ccc(S(=O)(=O)N2CC[C@H]3NC(=O)N(c4ccc(Oc5ccccc5)cc4)C(=O)[C@H]32)cc1 | -21%
COc1ccccc1C(=O)N1CCCc2nc(C)nc(-c3ccc(O)cc3)c2C1 | -18%
CN(C)c1nccnc1OC1CCN(C(=O)c2ccn[nH]2)C1 (stereo not drawn) | -12%
O=C1CO[C@H]2CN(Cc3ccc4c(c3)OCO4)C[C@H]2N1c1ccccc1 | -8%[44.1 µM]
CN(Cc1cccnc1)c1nc2c(c(=O)[nH]1)CCN(Cc1ccc(C(F)(F)F)cc1)CC2 | i[5.79 µM]
CCOC(=O)c1c(NC(=O)COc2cccc(C)c2C)sc2c1CCCCC2 | 69%
COCCOc1ccc2c(n1)CCN(C(=O)Cc1ccccc1C)C2 | 28%
COc1cccc(N2CC(C(=O)NCC(F)(F)F)NC2=O)c1 (stereo not drawn) | 3%[44.1 µM]
CCOc1ccc2c(n1)CCN(C(=O)c1ccc(OC)c(OC)c1)C2 | -25%
CCCS(=O)(=O)N1CCC(N2CCCC(C(=O)N3CCOCC3)C2)CC1 (stereo not drawn) | 0%
O=C1NCN(Cc2ccc(Cl)cc2)C12CCN(Cc1ccccc1C(F)(F)F)CC2 | i
SMILES | Pf Dd2 growth
Cn1cccc1C(=O)NC1CCN(C(=O)N2CC3CC(C2)[C@H]2CCCC(=O)N2C3)CC1 (stereo partly drawn) | i
COC(=O)c1cccc(NC(=O)C2CCc3sc(C(=O)N(C)C)cc3C2)c1 (stereo not drawn) | i
CCOc1ccc(NC(=O)NCc2c(-n3cccc3)sc3c2CCCC3)cc1 | 30%
Cc1cc(C)c(S(=O)(=O)c2nnn3c2nc(NCCCOC(C)C)c2ccccc23)c(C)c1 | -20%
CCc1cccc(-n2nnnc2N2CCN(C(=O)NC3CCCCC3)CC2)c1 | 15%
c1ccc2c(-c3nc4ccncc4[nH]3)c[nH]c2c1 | 13µM*!
O=C(Nc1ccc(F)c(F)c1)c1cc(S(=O)(=O)N2CCc3ccccc32)ccc1F | 10%
CC1CCN(CCNC(=O)c2ccc(Cn3c(SCc4ccccc4)nc4cccnc43)cc2)CC1 | 10µM*
O[C@@H]1C[C@@H](c2nc(-c3ccc4c(c3)OCO4)no2)N(Cc2cccc(OC(F)(F)F)c2)C1 | -10%
CCCNC(=O)C1Cn2cccc2C(=O)N1Cc1ccccc1 (stereo not drawn) | i
CC(=O)N1CCCC1c1nc2ccccc2n1Cc1ccc(F)cc1 (stereo not drawn) | 23%
Cc1cc(C(=O)N2CCCC(c3nn[nH]n3)C2)nn1C (stereo not drawn) | 35%
COC(=O)CSc1nnc2n(-c3ccccc3)c(=O)c3c4c(sc3n12)COC(C(C)C)C4 (stereo not drawn) | 34%
CN1CCC(N2CCN(C(=O)CCc3ccccc3)CC2)C1=O (stereo not drawn) | 16%
O=C(N[C@H]1CCN2C(=O)c3cc(-c4ccccc4)ccc3NC(=O)[C@H]12)c1cnccn1 | 11µM*
CCc1ccc(CSc2nc(-c3ccccc3F)nc3c2Cc2c(CO)cnc(C)c2O3)cc1 | 10µM*

Bioassay records as filed in PubChem BioAssay.
